# From PubChem BioAssay
# In the library only some 9% were active in any assay of this set; here they are far more common.
# HPGD block = inhibitors of human 15-hydroxyprostaglandin dehydrogenase (HPGD) | P15428 | purified HPGD, NADH fluorescence kinetic, PGE2 substrate | Potency, µM, for inactives: top-dose activity change, negative = inhibition, actives largely listed as inhibitors | 4.3% of 150,000 active; active = well fitted inhibition curve with a large enough effect, not every such curve was filed as active; inconclusive = small, poorly fitted or top-dose-only effect, or another doubt; inactive = no such curve, though single readings can be large or run the other way
# Target sequence (P15428 whole entry, looked up): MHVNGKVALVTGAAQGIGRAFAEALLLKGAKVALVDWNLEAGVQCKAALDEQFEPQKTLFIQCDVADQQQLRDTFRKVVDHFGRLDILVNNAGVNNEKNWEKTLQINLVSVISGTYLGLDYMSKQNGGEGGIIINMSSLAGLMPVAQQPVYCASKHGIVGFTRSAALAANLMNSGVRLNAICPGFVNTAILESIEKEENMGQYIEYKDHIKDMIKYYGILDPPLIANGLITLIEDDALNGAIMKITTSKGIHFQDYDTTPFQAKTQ
#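 20 nM HPGD preincubated 15 min at room temperature with compound in 50 mM Tris-HCl pH 8, 0.01% Tween 20. Started with 1 mM NAD+ and 30 uM prostaglandin E2; NADH fluorescence (360/450 nm) read 5 times over 30-s intervals, last minus first.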
# IMPase Li inh = membrane-permeable IMPase blocker, potentiated with lithium; CHO-M1 cells, IP1 TR-FRET (IP-One), carbachol + lithium; Potency, µM (doses to about 59.4 µM), for the others: at the highest dose activity, negative = IMPase inhibition, usual class: inhibitors; 0.35% of 210,000 active;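 also: IP1 builds up when IMPase is blocked and the TR-FRET signal falls; plate controls were basal vehicle for no effect and high inhibitor control for full effect; nearly all actives have a fitted effect of over 50% in size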
#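 Concentration–response in CHO-M1 cells, lithium-potentiated; 30 min at 37C. IP1 detected by competitive TR-FRET after 10 min lysis at RT. Hill-fitted AC50.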
# Lamin A splicing = modulators of lamin A splicing; 0.01% of 200,000 active; Potency, µM (titrated, usually from 46.1 µM), for the others: top-dose ratio change, negative = inhibition, most hits filed as inhibitors; HeLa LMNA splicing GFP/RFP minigene ratio, 48 h; active = well fitted inhibition curve with a large enough effect in the signal ratio, with a control signal flat, not every such curve was filed as active; inconclusive = small, poorly fitted or top-dose-only effect, or effect the other way, or a change in a side signal; the % refers to the signal ratio
#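 S3 HeLa stable clones carrying a lamin A-EGFP splicing minigene plus DsRed2 were seeded at 600 cells/well in Opti-MEM with 2% FBS, pin-dosed and incubated 48 h at 37°C. Acumen cytometry (488 nm) gave the GFP/RFP total-intensity ratio.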
# ALDH1A1 block = inhibitors of human aldehyde dehydrogenase 1A1; P00352; Purified ALDH1A1, NADH fluorescence, propionaldehyde substrate; Potency, µM (series often up to 75.3 µM), without a hit: at the top dose activity, negative = inhibition, hits mostly inhibitors; 7.3% of 220,000 active; active = well fitted inhibition curve with a large enough effect, not every such curve was filed as active; inconclusive = small, poorly fitted or top-dose-only effect, or another doubt; inactive = no such curve, though single readings can be large or run the other way;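 also: plate controls were no enzyme wells and a reference inhibitor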
# Target sequence (P00352 whole entry, looked up): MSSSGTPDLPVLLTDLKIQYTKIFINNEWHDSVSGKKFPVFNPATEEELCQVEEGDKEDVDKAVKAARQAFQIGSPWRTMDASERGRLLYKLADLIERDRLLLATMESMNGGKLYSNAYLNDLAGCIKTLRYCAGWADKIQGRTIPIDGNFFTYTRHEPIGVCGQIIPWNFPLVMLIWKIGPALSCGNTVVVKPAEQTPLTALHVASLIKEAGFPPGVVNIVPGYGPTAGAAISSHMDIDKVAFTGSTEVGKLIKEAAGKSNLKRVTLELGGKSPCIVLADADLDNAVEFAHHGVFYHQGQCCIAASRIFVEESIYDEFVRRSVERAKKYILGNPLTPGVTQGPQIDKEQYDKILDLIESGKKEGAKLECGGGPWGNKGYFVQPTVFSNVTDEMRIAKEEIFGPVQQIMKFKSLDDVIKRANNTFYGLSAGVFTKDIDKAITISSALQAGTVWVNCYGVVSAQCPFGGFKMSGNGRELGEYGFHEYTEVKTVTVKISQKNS
# Luc counter = blocks Kinase-Glo luciferase, a counter-screen artifact; AID 1379; Kinase-Glo luciferase, ATP luminescence, 8 min; 0.28% of 200,000 active; Potency, µM (highest dose often 38.3 µM), for the others: at the top dose activity change, negative = inhibition, actives largely listed as inhibitors; Q27757; also: nearly all actives have a fitted effect of over 60% in size
#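 Luminescence was the read-out, taken after 8-minute incubation at ambient temperature. Luciferase turned over luciferin with 10 uM ATP in imidazole pH 7.2 buffer containing KCl, MgCl2, Tween 20 and BSA.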
# * hit, by the source's call; ? = inconclusive; nt = no result shown; [ ] = dose if it differs, or a comment. Unless noted, calls follow the shape of the dose curve; as a rule, active = well fitted curve in the direction sought with a large enough effect; inconclusive = small, poorly fitted or top-dose-only effect, or another doubt; inactive = no such curve, though single readings can be large; an effect the other way counts as inactive or inconclusive. Unless noted, % is scaled to controls: 0 for no effect and ±100 for the full control effect; potency is read from the fitted curve at half-maximal effect.
SMILES,HPGD block,IMPase Li inh,Lamin A splicing,ALDH1A1 block,Luc counter
COc1ccc(C2C(C(=O)N3CCN(c4ccccc4)CC3)c3ccccc3C(=O)N2C)cc1 (stereo not drawn),-18.4%,9.6%,-13.1%,2.24µM*,1.8%
COc1ccc2c(c1)C(=O)[C@@H](OC(=O)N[C@H](C)C1CCCCC1)[C@H](c1ccc(OC)c(Br)c1)O2,-13.5%,12.6%,nt,-2.8%,-1.2%
COc1ccccc1-n1c(-c2ccccc2)n[nH]c1=S,nt,-11.7%,nt,?,7.1%
CCN(CC)C(=O)C1=C(C)NC(=S)NC1c1ccc(C)s1 (stereo not drawn),nt,11.4%,4.2%[46 µM],8.91µM*,3.6%
CCn1c(CNC(=O)c2ccccc2F)nnc1SCC(=O)NC1CCCCC1C (stereo not drawn),nt,5.8%,-0.6%[46 µM],-8.2%,0.7%
COc1cccc(OC)c1-c1nn2c(-c3cc(-c4ccccc4)n[nH]3)nnc2s1,12.6µM*,4.2%[38.3 µM],?,6.1%,0.1%
O=[N+]([O-])c1cccc(C(=S)N2CCN(c3ccccc3F)CC2)c1,nt,13.0%,?,22.4µM*,-0.5%
COc1ccc(/C=C/C(=O)NCCN2CCOCC2)cc1OC,nt,0.0%,0.0%[46 µM],?,3.9%
CCN(CC)S(=O)(=O)c1ccc(C(=O)NCCN2C(=O)S/C(=C\c3cccnc3)C2=O)cc1,nt,12.3%,?,?,-2.5%
Cc1ccc(S(=O)(=O)N2CCCCC2)cc1NC(=O)CSc1nnc(N)s1,nt,9.8%,?,-7.3%,-0.5%
O=C(NCc1ccccc1)C(=O)NCC(c1cccs1)S(=O)(=O)c1ccccc1 (stereo not drawn),nt,nt,15.7%[46 µM],nt,nt
CN(C)C(=S)Nn1c(-c2ccccc2)nc2ccccc2c1=O,-0.7%,-6.2%,-2.2%,-2.0%,-0.1%
Cc1nc(C)n(CC(=O)N2CCCC(C(=O)c3ccc(C(F)(F)F)cc3)C2)n1 (stereo not drawn),nt,1.8%,nt,-1.7%,nt
CC(C)C(NC(=O)CSCc1ccc([N+](=O)[O-])cc1)C(C)C,10µM*,7.4%,?,-10.5%,0.1%
COc1ccc(CCN=Cc2c(C)[nH]n(-c3ccc([N+](=O)[O-])cc3)c2=O)cc1OC,nt,-3.7%,nt,8.9%,-11.4%
O=c1[nH][nH]c(=S)c(=O)[nH]1,3.98µM*,3.2%,nt,?,-4.7%[7.66 µM]
C[C@@]12CCC(O)C[C@H]1CCc1ccccc12 (stereo partly drawn),-5.8%,-5.7%,-10.0%,-1.9%,-0.6%
CCCN(CCC)C1CC(=O)N(Cc2ccccc2)C1=O (stereo not drawn),0.7%,30.9%[38.3 µM],5.2%,11.2µM*,-4.3%
NC(=O)NNc1ncc(C(F)(F)F)cc1Cl,nt,-11.1%,9.4%[9.22 µM],?,-1.8%
O=C1c2oc3ccccc3c(=O)c2C(c2cccnc2)N1Cc1ccco1 (stereo not drawn),-1.2%,30.7%[38.3 µM],3.8%,14.1µM*,2.7%
CCC(C)(C)C1CCC(=NNS(=O)(=O)c2ccc(C)c([N+](=O)[O-])c2)CC1 (stereo not drawn),-3.4%,-8.2%,-6.4%,7.94µM*,-2.0%
COc1ccccc1-c1noc(CCC(=O)Nc2cccc(C)c2)n1,-8.7%,-8.9%[38.3 µM],-6.3%,1.2%,2.6%
CCCCNC(=O)CSc1nc2ccsc2c(=O)n1CCCC(=O)NCCc1ccc(S(N)(=O)=O)cc1,nt,-3.6%,?,2.4%,1.5%
O=C1CCCN1c1ccc(S(=O)(=O)Oc2ccc(Cl)cc2)cc1[N+](=O)[O-],7.94µM*,28.7%[38.3 µM],-0.4%,-11.9%,-1.2%
C=CC[C@@H]1C=C[C@@H](O/N=C\C[C@@H]2C=C[C@H](OC(C)=O)[C@H](COC(C)=O)O2)[C@@H](CO)O1,nt,nt,nt,11.7%[13.5 µM],nt
SMILES,HPGD block,IMPase Li inh,Lamin A splicing,ALDH1A1 block,Luc counter
O=[N+]([O-])c1cccc(C(=S)N2CCN(c3ccccc3)CC2)c1,22.4µM*,11.6%,?,15.8µM*,3.8%
Cc1ccc2cc(CN(CCN3CCOCC3)Cc3nnnn3Cc3ccco3)c(=O)[nH]c2c1C,-5.1%,4.5%[38.3 µM],-2.0%,5.01µM*,0.2%
CN(C)c1ccc(-c2ccc3ncnc(N(C)Cc4ccco4)c3c2)cc1,nt,9.6%,?,?,nt
COc1ccc(CCNc2oc(COc3ccccc3F)nc2C#N)cc1,17.8µM*,17.8%,-10.1%,?,-0.2%
O=C(Nc1cccc(O)c1)c1ccc(Br)cc1,-1.4%,18.8%[38.3 µM],5.5%,8.0%,-6.9%
Clc1ccc(NCn2cncn2)nc1,?,-17.8%[38.3 µM],-0.5%,18.9µM*,-4.6%
O=C(NC(=S)Nc1ccc(N2CCCCC2)cc1)c1ccco1,17.8µM*,4.9%[38.3 µM],1.6%,?,-0.9%
CCN(C(=O)c1noc2c1COc1ccc(C)cc1-2)c1cccc(C)c1,nt,nt,8.1%[46 µM],nt,nt
Cc1nc([N+](=O)[O-])c(Sc2nc3ccc([N+](=O)[O-])cc3[nH]2)n1Cc1ccccc1,?,12.6%,?,7.51µM*,8.9%
CN(C)S(=O)(=O)c1cc(NC(=O)CN2CCOCC2)ccc1Cl,nt,-6.0%,?,-7.3%,1.1%
CCCn1c(C)nc2c(NC3CCCCC3)nc(C)nc21,-1.6%,-7.0%,nt,2.5%,-4.2%
O=C(Nc1ccc(N2CCCC2)c(Cl)c1)c1ccc(Br)o1,-29.7%,11.7%[38.3 µM],-5.8%,18.9µM*,-7.1%
COc1ccccc1-c1nn2c(-c3ccco3)nnc2s1,?,-2.2%[38.3 µM],-15.4%,?,1.5%
COc1c(Cl)cc(C(=O)Nc2ccccc2-c2ccccc2)cc1Cl,-20.2%,10.9%[38.3 µM],-2.3%[0.0737 µM],12.6µM*,1.1%
O=C1CC(c2cccc(Br)c2)C2=C(COC2=O)N1 (stereo not drawn),nt,4.7%,nt,10.0%,-2.2%
O=C1c2ccccc2C(=O)C1Cc1cccc2ccccc12,14.1µM*,-6.7%[38.3 µM],-6.8%,?,-2.8%
O=C(O)/C=C/C(=O)NNC(=O)c1cc(-c2ccccc2)n[nH]1,nt,2.9%,-23.7%[46 µM],?,-2.8%
CCC1=C(OC(=O)N(CC)CC)N2C(=O)OC(=NCCc3c[nH]c4ccccc34)[C@]2(C)[C@H]2C1=CC[C@H]1C(=O)N(CC(=O)OC)C(=O)[C@H]12,-15.2%,-9.8%,nt,?,-2.1%
O=C1CC(N2CCN(Cc3ccc4c(c3)OCO4)CC2)C(=O)N1c1ccccc1 (stereo not drawn),-9.8%,63.0%[38.3 µM],19.8%,15.8µM*,-6.2%
COc1ccc(CNC(=O)COC(=O)CCC2CCCCC2)cc1,nt,nt,-6.9%,5.62µM*,nt
Cc1c(Cl)sn(-c2ccc(Cl)cc2)c1=O,nt,19.6%,nt,1.78µM*,-2.3%
Cc1ccc(NC(=O)CSc2nnc(CN3CCOCC3)n2C)cc1C,-17.8%,0.2%,3.7%,31.6µM*,17.8%
N#C/C(=C\c1ccccc1)C(=O)OCC(=O)N1CCCC1,nt,5.6%,19.3%[46 µM],?,0.2%
COc1ccc(Cl)cc1S(=O)(=O)N1CCN(C(=O)c2cc(-c3ccc(Br)cc3)n[nH]2)CC1,nt,nt,-19.1%[46 µM],nt,nt
O=C(CSc1nnc(NC(=O)C2CCC2)s1)NC1CC1,-8.3%,11.2%[38.3 µM],19.1%,10.4%,2.1%
COc1ccc(Cc2nnc(NS(C)(=O)=O)s2)cc1,-14.9%,21.0%[38.3 µM],-3.7%,-0.1%,-2.3%
O=C(COc1ccc(S(=O)(=O)N2CCCC2)cc1Cl)N1CCN(c2ccccc2)CC1,-13.3%,19.6%[38.3 µM],?,17.8µM*,1.7%
